Data on 15 compounds can be found in PubChem BioAssay (EPA / NIEHS).

SMILES strings stand for the structures. Some compounds were tested as several samples or in several runs, with calls that do not always agree. Activity calls are given as the source filed them. The calls were made as follows: active = hit-call score of the fitted dose curve at least 0.9, where 1 is the maximum; inactive = score below 0.9.

A short description of this assay: CCTE_Shafer_MEA_acute_cross_correlation_HWHM: CCTE's Neural Acute Assay for Cross Correlation at Half Width at Half Maximum, Shafer Lab (AID 2284026). On the procedure: CCTE_Shafer_MEA_acute assay is conducted using Axion Biosystems 48 well microelectrode array (MEA) plates and Maestro recording system. Each well of the MEA plate contains a grid of 16 microelectrodes embedded in the culture surface. Electrically active cells, such as neurons, can be cultured over the electrodes, and electrical activity in these cells can be recorded extracellularly. The spontaneous firing of neurons is captured from each electrode on a microsecond timescale providing both temporally and spatially precise data. […] The CCTE_Shafer_MEA_acute assay uses primary cultures of rat cortical neurons. As these cultures mature over time, neural networks develop functional activity and form cohesive networks in which electrical activity can be highly coordinated. Baseline 40-minute recordings are made on days post-plating 13 or 15, followed by a secondary 40-minute recording after chemical exposure.CCTE_Shafer_MEA_acute_cross_correlation_HWHM is a component of the CCTE_Shafer_MEA_acute assay. It measures the distance along the x-axis (phase lag) from the left half maximum height to the center of the cross-correlogram of action potential firing during a recording in a microelectrode array (MEA) using Axion Biosystems Maestro 768 channel amplifier with the AxIS adaptive spike detector. Smaller values indicate a narrower correlogram (greater synchrony). The recordings before and after chemical treatment are used to calculate a percent change in the half width at half maximum of the cross-correlogram in each well.Data from the assay component CCTE_Shafer_MEA_acute_cross_correlation_HWHM was analyzed into 1 assay endpoint. This assay endpoint, CCTE_Shafer_MEA_acute_cross_correlation_HWHM, was analyzed in the negative analysis fitting direction relative to DMSO as the negative control and baseline of activity. Using a type of functional reporter, gain or loss-of-signal activity can be used to understand electrical activity.
Spontaneous activity in the cortical cultures was recorded using an Axion Biosystems Maestro 768 channel amplifier and Axion Integrated Studios (AxIS) v1.8 (or later) software. The amplifier recorded from all channels simultaneously (gain = 1200 x; sampling rate = 12.5 kHz/channel): raw signals were filtered with a Butterworth band-pass filter (300-5000 Hz), which filters out slower local field potentials leaving only fast potentials, i.e., "spikes", arising from extracellular currents associated with action potentials (Pine 2006; Wheeler and Nam 2011). On-line spike detection of filtered signals was conducted with the AxIS adaptive spike detector, using a threshold of 8x the root mean squared (rms) noise on each channel. Any electrodes with rms noise levels greater than 5 uV were grounded (e.g., no data were recorded). Once grounded, an electrode was grounded for the duration of the experiment. All recordings were conducted at 37 C. Wells were deemed usable if on the day of the exposure >/= 10 electrodes were active (defined as >/= 5 spikes/min). On DIV 13 or 15, a minimum of three wells from one cortical culture preparation were treated with each compound (0.03-40 uM). Prior to recording baseline activity, each mwMEA plate was placed in the Maestro at 37 C and allowed to sit for 20 min while firing rates stabilized. Baseline activity (40 min) was recorded before the addition of each compound. An additional 40 min of spontaneous activity was recorded in the presence of each compound. Changes in network parameters relative to baseline were assessed following compound treatment.
Consider `CC1(C)[C@@H](C=C(Cl)Cl)[C@@H]1C(=O)O[C@@H](C#N)c1ccc(F)c(Oc2ccccc2)c1`, for which the result was inactive. Turning to `COc1ccc(CO)cc1`, the outcome was inactive. Consider `[Cd+2].[Cl-].[Cl-]`, for which the compound was classed as inactive. `c1cc[n+]2c(c1)-c1cccc[n+]1CC2`: the compound was classed as inactive. Regarding `CC1(C)[C@H](C=C(Cl)Cl)[C@@H]1C(=O)O[C@@H](C#N)c1cccc(Oc2ccccc2)c1`, the AC50 is 15 µM (active). For `CCCC[N+](CCCC)(CCCC)CCCC`, the AC50 is 2.98 µM (active). With `CP(=O)(O)CC[C@H](N)C(=O)O`, the AC50 was 36.5 µM (active) and the outcome was inactive. With `C#CCN(C)[C@H](C)Cc1ccccc1`, the compound was classed as inactive. As for `CP(=O)(O)CCC(N)C(=O)O` (stereo unspecified), the compound was called inactive. For the compound `Cc1ccc(OP(=O)(Oc2ccc(C)cc2)Oc2ccc(C)cc2)cc1` (tested in a mixture with another compound), the AC50 was 8.25 µM (active). With `O=c1c2ccccc2c(=O)c2c1cc(Cl)c1[nH]c3c([nH]c12)c(Cl)cc1c(=O)c2ccccc2c(=O)c13`, the compound was called inactive. Take `CC1(C)[C@H](C(=O)O[C@H](C#N)c2cccc(Oc3ccccc3)c2)[C@@H]1C=C(Br)Br`: the AC50 is 3.1 µM (active).

In the case of `O=C(O)CNCP(=O)(O)O`, the compound was called inactive. Turning to `Oc1ccc(C2(c3ccc(O)cc3)c3ccccc3-c3ccccc32)cc1`, the AC50 is 28.1 µM (active).

For `O=[N+]([O-])O`, the compound was classed as inactive.
